# LMP1 NFkB inh = inhibitors of Epstein-Barr LMP1-induced NF-kappaB reporter; LMP1-induced NF-kappaB luciferase reporter cells, luminescence; inhibition, % at 12.5 µM; hit rate 0.69% among 350,000; in the data active = inhibition above about 41%; inconclusive = no clear call, values can overlap the other calls;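 note: 0% = neutral control wells and 100% = reference inhibitor control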
# KKLEB tox = CF airway cell cytotoxicity counter-screen; activity change (cytotoxicity), % at 5 µM; KKLEB CF airway cells viability, ATPlite luminescence, overnight; stronger effect = lower value; cells stimulated with P. aeruginosa culture filtrate; AID 602141; hit rate 0.36% among 360,000;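 active = corrected activity change at or below -50% at 5 µM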
# CF NFkB inh = cystic fibrosis NF-kB activation inhibition; KKLEB NF-kB-GFP reporter, PAF-induced, GFP fluorescence overnight; inhibition, % at 5 µM; hit rate 0.86% among 360,000; AID 588850;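 active = at least 50% inhibition at 5 µM, scaled per plate between neutral and stimulator controls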;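 note: PAF is a Pseudomonas aeruginosa culture filtrate used as stimulus; plate controls were PAF-stimulated DMSO wells for no effect and unstimulated DMSO wells for full effect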
# Shn3 inh set2 = Schnurri-3 reporter inhibition in Clone20 osteoblasts; hit rate 0.52% among 360,000; AID 588674; inhibition, % at 12.5 µM; Clone20 osteoblast Shn3 3'UTR firefly luciferase, 24 h;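 active = mean inhibition of at least 75% with every replicate also reaching 75%; inconclusive = mean inhibition at least 75% but some replicate below; inactive = mean inhibition below 75%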;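 note: 0% = median of neutral control wells and 100% = pilot-screen positive control compound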
# MITF TRPM1 inh = inhibitors of MITF-driven TRPM1 promoter in melanoma cells | SK-MEL-5 TRPM1 promoter luciferase, 24 h | inhibition, % at 12.5 µM | hit rate 0.83% among 330,000;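 active = mean inhibition across replicates of 60% or more, whatever share of single replicates reaches that level; inconclusive = some that reach 60%, reason not given; inactive = mean inhibition across replicates below 60%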
# Peg3 promoter = reduces Peg3 promoter-driven luciferase expression in HeLa; hit rate 1.7% among 360,000; HeLa PEG-Prom luciferase reporter, luminescence, overnight; inhibition, % at 20 µM;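 active = inhibition of at least 50% at 20 µM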
# An asterisk follows results filed as active; ? = inconclusive; · = no result given. Most compounds without a hit are left out; they make up all but 2.9% or so of the library.
SMILES,LMP1 NFkB inh,KKLEB tox,CF NFkB inh,Shn3 inh set2,MITF TRPM1 inh,Peg3 promoter
CC1(C(=O)Nc2cccc3ncccc23)CCN1C(=O)Cc1ccc(-c2ccccc2)cc1 (stereo not drawn),·,1,2,40,·,16
CN1CCN(c2ccc(Cl)cc2NC(=O)c2cc(=O)[nH]c3ccccc23)CC1,6,-1,-1,-33,-25,8
Cc1ccc(NC(=O)c2ccc([N+](=O)[O-])o2)c(C)c1,-21,0,16,60,23,13
Cc1c(C#N)c(NC(=O)CCl)n(Cc2ccccc2)c1C,-40,-16,17,95*,81*,53*
O=[N+]([O-])c1cc(S(=O)(=O)N2CCCCCC2)ccc1F,-18,-26,51*,8,93*,102*
COCCN=c1scc(-c2cc(OC)c(OC)c(OC)c2)n1/N=C/c1c(C)[nH]c2ccccc12,10,-6,-6,8,6,53*
CCCCCCCCCCOC(=O)Cn1c(COc2ccc(Cl)cc2)[n+](C)c2ccccc21,7,1,12,96*,28,98*
CS(=O)(=O)N(CC(=O)Nc1ccc(F)cc1F)C1CCCCC1,82*,-8,-7,4,9,8
CCN(CC)S(=O)(=O)c1cc(NC(=O)CSc2nc3c(cc2C#N)C(=O)CC(C)(C)C3)ccc1C,17,-14,22,40,25,54*
Cc1ccc(NC(=O)C2(C)CCCN2C)cc1C (stereo not drawn),·,-1,5,-27,·,-7
Cc1ccc(-c2nn(-c3ccccc3)cc2NC(=O)CCl)cc1,-11,-34,25,5,51,105*
C[C@H]1COC(=O)[C@H](Cc2ccc(F)cc2)CC/C=C/C[C@@H](CC(=O)N[C@@H](CO)Cc2ccccc2)C(=O)N1,-1,-2,-10,8,-18,16
CC1(C(=O)NS(=O)(=O)Cc2ccccc2)CCN1C(=O)Cc1ccccc1Cl (stereo not drawn),·,-2,-6,17,·,-14
Cc1ccc(S(=O)(=O)N2[C@@H](c3ccc(Br)cc3)C(C(=O)O)=CC[C@H]2c2cccs2)cc1,3,26,-23,-5,4,6
COc1cc2c(cc1NC(=O)CN1C(=O)NC3(CCc4ccccc43)C1=O)oc1ccccc12 (stereo not drawn),-20,-8,2,9,3,57*
CC1=C/C(=N\OS(=O)(=O)c2ccccc2)C(C)=CC1=O,9,-13,-7,93*,34,106*
Cc1c(C(=O)N2CCC2(C)C(=O)O)oc2ccccc12 (stereo not drawn),·,-21,6,-7,·,-2
C=CC[C@H](CC(=O)N(CCO)Cc1ccccc1)C(=O)N[C@H](COC(=O)[C@@H](CC=C)Cc1ccc(F)cc1)Cc1c[nH]c2ccccc12,3,10,14,7,3,61*
CCN(CCO)c1ccc(Nc2cc(-c3ccc(-c4ccccc4)cc3)ncn2)cc1,·,4,-17,-17,·,-3
CC1(C(=O)NS(=O)(=O)C2CC2)CCCN(C(=O)COCc2ccccc2)C1 (stereo not drawn),·,-6,11,-2,·,4
C=CCN(CC=C)Cc1cc(=O)oc2ccccc12,·,-6,10,-11,·,2
C[C@H](CO)N1C[C@H](C)[C@@H](CN(C)S(=O)(=O)c2cccc(C#N)c2)OCc2cn(nn2)CCCC1=O,-3,-1,-7,-4,·,0
COC(=O)C1CCN(C2CN(Cc3ccc([N+](=O)[O-])cc3)S(=O)(=O)C2)CC1 (stereo not drawn),·,9,-24,2,·,-27
O=C(/C=C/c1ccc(N2CCCCC2)c([N+](=O)[O-])c1)c1ccc(S(=O)(=O)N2CCCC2)cc1,6,-18,17,61,-2,55*
Cc1ccc(S(=O)(=O)N(C)c2ccc3c(c2)C(=O)c2ccccc2-3)cc1,·,-10,9,-9,·,17
SMILES,LMP1 NFkB inh,KKLEB tox,CF NFkB inh,Shn3 inh set2,MITF TRPM1 inh,Peg3 promoter
COc1ccc(/C=C/C(=O)NCC(=O)N=Nc2c(O)[nH]c3ccc([N+](=O)[O-])cc23)cc1,-4,-45,78*,9,6,42
COc1ccc(C(=O)N2[C@@H](C(C)C)COc3cc(Br)ccc3S2(=O)=O)cc1,14,14,39,1,-6,55*
COc1ccccc1-c1csc(C(C)(NC(C)=O)c2ccccc2)n1 (stereo not drawn),·,-1,11,-3,·,-2
C[C@@H]1CCCCO[C@H](CN(C)Cc2ccc(C(F)(F)F)cc2)[C@H](C)CN([C@@H](C)CO)C(=O)c2cc(NC(=O)Cc3ccccc3)ccc2O1,-5,-8,22,15,·,50*
Cc1cc(C)nc(N/N=C/c2ccccc2OCc2ccc(Br)cc2)n1,-19,2,6,-15,-5,-20
CC(C)C1CC(CCNCc2ccc(N(C)C)cc2)(c2ccccc2)CCO1 (stereo not drawn),5,-5,13,1,73*,59*
COc1ccc2oc(C(=O)Nc3ccc(S(=O)(=O)N(C)C4CCN(C)CC4)cc3)c(C)c2c1,-48,-7,1,60,85*,75*
CCOC(=O)c1c(-c2ccccc2)oc2cc(CN(C)C)c(O)c(CN(C)C)c12,5,17,40,94*,31,68*
COc1cccc(NC(=O)N(C)C[C@@H]2OCc3cnnn3CCCC(=O)N([C@@H](C)CO)C[C@H]2C)c1,2,-2,6,-12,·,16
CC1=C(C(=O)N2CCOCC2)CC(CC(=O)NCc2ccco2)C(=O)N1Cc1ccc(C(C)(C)C)cc1 (stereo not drawn),-9,10,0,10,·,-10
CC1=CC(=NOC(=O)/C=C/c2ccccc2)C=C(C)C1=O,59*,11,1,16,2,-18
CCn1cc(/C=C(\NC(=O)c2ccccc2OC)C(=O)NCCN2CCOCC2)c2ccccc21,5,-1,-20,4,·,-2
C[C@H](O)[C@@H]1C(=O)N2CCc3c([nH]c4ccccc34)[C@@H]2C[C@@H]1N(C)C(=O)c1ccco1,·,-7,6,-4,·,-30
CC1(C(=O)NS(=O)(=O)c2ccc(Cl)cc2)CCN1C(=O)CC1CC1 (stereo not drawn),·,-8,12,-9,·,-6
O=C(Nc1ccc(F)c(Cl)c1)c1cc(C2CCCCN2C(=O)CCc2ccccc2)on1 (stereo not drawn),·,10,-17,29,·,12
CC1=C(C)/C(=N\OS(=O)(=O)c2ccc(C)cc2)C=CC1=O,-6,-36,72*,95*,48,106*
O=C(O)c1ccc(Oc2ccc([N+](=O)[O-])cc2)c([N+](=O)[O-])c1,7,22,-33,-4,7,-1
O=C1CC(Sc2nnnn2-c2ccccc2)C(=O)N1c1cccc(Cl)c1 (stereo not drawn),-7,-15,45,90*,16,116*
O=C(CCl)Nc1cc2[nH]c(=O)[nH]c2cc1Br,3,-20,-22,-26,57,88*
COc1ccc(NC(=O)c2cccc([N+](=O)[O-])c2)cc1,0,5,3,-47,-18,-156
Cc1cc2c([nH]c3ccccc32)c(C)n1,2,-7,-30,7,-6,7

# High-throughput results from PubChem.
